Test system: MLK3
Settings: concentration: 1 μM, replicates: in singlicate; n = 1
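Further: KINOMEscan kinase panel screen.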

| Compound | %Inh [%] |
| --- | --- |
| O=C(Nc1n[nH]c2cc(-c3cccc(F)c3F)ccc12)C1CC1 [SB-733894] | 4 |
| Cc1csc(-c2nc(Nc3ccncc3)c3ccccc3n2)n1 [GW869640] | 0 |
| Cl.NC(=O)c1cccc(Nc2nccc(Nc3ccc(Oc4cccc(Cl)c4)c(Cl)c3)n2)c1 [GW659008] | 0 |
| O=C1NC(=O)C(N2CCc3ccccc32)=C1c1ccccc1Cl [SB-373598] | 46 |
| COC(=O)c1c(-c2ccccc2)c2cc(C(=O)O)ccc2c(=O)n1Cc1ccccc1 | 0 |
| Cc1cc(-c2ccc3c(c2)CC[C@@H](N[C@@H](C)c2ccccc2)C3)cnc1N.Cl [GW412617] | 32 |
| Nc1ncnc2[nH]c(-c3ccccc3)nc12 [AH5015] | 4 |
| O=C(Nc1n[nH]c2nc(-c3nccs3)c(Br)cc12)C1CC1 [SB-742251] | 0 |
| Cc1ccccc1-n1cnc2c(N)ncnc21 [SKF-97510] | 1 |
| Clc1cc(Cl)cc(Nc2ccnc(Nc3cc(Cl)cc(Cl)c3)n2)c1 [GSK175726] | 10 |
| Cn1ccc2ncnc(Oc3ccc(Nc4nc5ccccc5[nH]4)cc3)c21 | 0 |
| CCCc1ccc(S(=O)(=O)NC2CCN(c3ccnc(Nc4ccc(F)cc4)n3)C2)cc1 (stereo not shown) [GSK1379715] | 0 |
| COc1cc2nccc(Nc3ccc(NC(=O)c4ccc(C)cc4)c(O)c3)c2cc1OC.Cl [GW440132] | 33 |
| CCn1c(-c2ccccn2)nc2cnccc21 [SB-736398] | 7 |
| Cl.O=C(Nc1cccc(-c2nn3ncccc3c2-c2ccnc(Nc3cccnc3)n2)c1)c1c(F)cccc1F [GSK312879] | 1 |
| Cc1ccc(NC(=O)Nc2cccc(Cl)c2)cc1-c1ccc(C(=O)Nc2ccncc2)cc1 [GSK1398468] | 0 |
| O=C(Nc1ccc2c(c1)OCO2)NC1CCN(c2ccnc(Nc3ccc(F)cc3)n2)C1 (stereo not shown) [GSK1379724] | 2 |
| COc1ccc(Nc2nccc(NCCNC(=O)Nc3ccccc3F)n2)cc1 [GSK1379901] | 25 |
| COc1ccc(Nc2nccc(-c3cccc(NC(=O)c4cc5cc(F)ccc5[nH]4)c3)n2)cc1 [GSK1229782] | 34 |
| Cc1cc(N2Cc3ccccc3C2)nc(Nc2ccc(S(=O)(=O)N3CCOCC3)cc2)n1.Cl [GSK1669917] | 15 |
| COc1ccc(CNC(=O)NC2CCN(c3ccnc(Nc4cc(OC)c(OC)c(OC)c4)n3)C2)cc1 (stereo not shown) [GSK1379748] | 23 |
| Cc1ccc(-c2cc(-c3c[nH]nc3-c3ccccn3)ccn2)cc1 [GW684088] | 15 |

Reference: PMC5540273 (PLoS ONE, 2017)
